Laboratory results taken from the supplement of paper PMC3334620.
Whole data set: some 33,000 sequences, median “E-score (-0.5 to 0.5)” near -0.012, cut for the highest 2% near 0.29. Many of the other results were omitted from the sample, so the highest values are more common in it than they were.

target: T1, Ybr033w (UniProt P38073); experiment: PBM E-score (8-mer binding enrichment) (E-score (-0.5 to 0.5)); higher = stronger / more preferred TF binding; details: protein concentration: 200 nM; construct: GST-full length
T1 sequence: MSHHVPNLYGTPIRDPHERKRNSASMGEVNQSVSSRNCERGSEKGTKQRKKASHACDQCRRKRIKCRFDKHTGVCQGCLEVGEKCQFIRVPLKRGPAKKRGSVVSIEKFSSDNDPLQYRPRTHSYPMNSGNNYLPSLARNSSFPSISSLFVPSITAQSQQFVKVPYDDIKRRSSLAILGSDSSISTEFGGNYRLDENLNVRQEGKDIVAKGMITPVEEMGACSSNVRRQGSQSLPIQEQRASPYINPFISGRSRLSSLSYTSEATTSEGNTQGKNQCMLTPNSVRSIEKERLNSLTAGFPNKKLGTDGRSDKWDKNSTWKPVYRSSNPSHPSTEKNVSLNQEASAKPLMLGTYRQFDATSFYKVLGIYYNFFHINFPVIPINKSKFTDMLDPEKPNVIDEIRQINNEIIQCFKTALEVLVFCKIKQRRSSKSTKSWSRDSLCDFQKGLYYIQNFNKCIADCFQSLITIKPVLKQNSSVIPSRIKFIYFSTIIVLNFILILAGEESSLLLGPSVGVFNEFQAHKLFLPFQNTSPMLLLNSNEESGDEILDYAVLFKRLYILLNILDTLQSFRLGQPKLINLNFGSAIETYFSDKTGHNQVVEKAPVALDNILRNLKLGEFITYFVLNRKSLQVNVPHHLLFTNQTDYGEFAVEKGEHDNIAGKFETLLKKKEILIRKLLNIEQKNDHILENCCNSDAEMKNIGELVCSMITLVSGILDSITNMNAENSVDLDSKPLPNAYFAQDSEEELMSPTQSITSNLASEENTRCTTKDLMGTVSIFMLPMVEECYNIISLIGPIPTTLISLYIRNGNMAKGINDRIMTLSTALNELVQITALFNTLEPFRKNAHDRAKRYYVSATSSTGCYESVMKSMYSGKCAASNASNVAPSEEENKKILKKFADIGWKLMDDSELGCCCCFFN
Summary of the method: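 Using PURExpress in vitro transcription/translation, GST-tagged yeast transcription factors were made in full-length or DNA-binding-domain form. These were applied at about 100-200 nM to double-stranded universal all-10-mer Agilent arrays, and bound protein was detected with fluorescent anti-GST. Scans were normalised with masliner before the Universal PBM Analysis Suite assigned E-scores to ungapped eight-base words pooled with their reverse complements.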

Row | Sequence | PBM E-score
1 | TTACCTAA | 0.156
2 | ATGATTCC | 0.336
3 | GACATTCA | 0.0222
4 | ATATTATA | 0.227
5 | TACATTAA | 0.345
6 | AGCCTATA | 0.0186
7 | GTATAATA | 0.207
8 | ATAAAGAA | 0.291
9 | CATCTATA | 0.188
10 | GGAATTAA | 0.349
11 | CACACTAA | 0.299
12 | AGAGTAAT | 0.313
13 | AGTATTGC | 0.169
14 | GTTATGGA | 0.108
15 | ATGTGGAA | 0.235
16 | CTATTTCC | 0.276
17 | AGTTCTTC | 0.3
18 | CTGGAAAG | -0.189
19 | AGCAATAG | 0.0737
20 | GTGTATTA | 0.28
21 | GTAATCCA | 0.0788
22 | TAAAATGA | 0.217
23 | TGGAAAAA | 0.458
24 | ACGCCCCT | -0.389
25 | GTAAAATA | 0.269

Row | Sequence | PBM E-score
26 | ATGCCATG | -0.0545
27 | ACACACAT | 0.117
28 | GTGGAAGA | 0.137
29 | AATTGACG | -0.0634
30 | GAACGGAA | 0.0333
31 | AAATTACC | 0.164
32 | AACCTTTC | -0.0863
33 | AAAAGCCC | -0.113
34 | CTAAAAAA | 0.267
35 | AATTTTCA | 0.252
36 | GGCCATTA | 0.0667
37 | GTGATCAC | -0.181
38 | ATTGAGTA | 0.29
39 | CATTGTTA | -0.015
40 | GGGACCCC | -0.33
41 | CCTCCTAC | -0.107
42 | CAAAATAC | 0.217
43 | CATAATTC | -0.00123
44 | ATTCATCA | 0.171
45 | ATTAAGTG | 0.167
46 | AACAATAA | 0.258
47 | GAAGATAA | 0.319
48 | AATTGATC | 0.354
49 | ATCTAGAA | 0.214
50 | AAATTATA | 0.215

Row | Sequence | PBM E-score
51 | GACCTATC | -0.0417
52 | CGTAATTA | 0.29
53 | GACAGAGA | -0.066
54 | AAATAGAC | 0.101
55 | AATCATCA | 0.17
56 | CACCAGTC | -0.196
57 | AATATGAG | 0.245
58 | AGACTGCC | -0.219
59 | ATTATGTA | 0.312
60 | AGGAGCGG | -0.359
61 | ATATATTC | 0.326
62 | AGTTATGA | 0.0811
63 | GAAATATA | 0.327
64 | CTTCTCCA | -0.214
65 | ACCTGAAC | -0.219
66 | GAAGGCCC | -0.223
67 | AGGTGTAC | 0.0056
68 | CATTATCG | 0.0618
69 | CAAGCCAG | -0.0473
70 | TGCCAACA | 0.0786
71 | AAGCTTAC | 0.0655
72 | CCATTTAG | -0.056
73 | AAGTGAAT | 0.239
74 | TTAAGGAA | 0.218
75 | CAACTATG | 0.102

Row | Sequence | PBM E-score
76 | CAATACTC | 0.193
77 | AAAAATTA | 0.302
78 | CTGGCCGC | -0.0871
79 | GAAAGTTC | -0.0203
80 | GGAAAACA | 0.17
81 | GGGATAAC | 0.00039
82 | ATCTACTC | 0.127
83 | GAATAACC | 0.113
84 | AAGGGCAG | -0.151
85 | AACTTGAC | -0.0113
86 | AGTCACCG | -0.104
87 | CTTTGTGC | -0.00737
88 | TCATAACA | 0.23
89 | AATCCAGC | 0.0372
90 | CTCCACAA | 0.0525
91 | AGATTAAA | 0.295
92 | CCAGAGCA | -0.0441
93 | CGGTGACG | -0.0845
94 | GAAGATTA | 0.366
95 | GGAAATCC | -0.00538
96 | CCATAATA | 0.264
97 | AACTTATA | 0.353
98 | AGTGTTGC | 0.0949
99 | GCATCGAC | -0.0951
100 | AAGGAAAT | 0.185

Row | Sequence | PBM E-score
101 | AAGTATAT | 0.302
102 | CCAGCGAC | -0.116
103 | CAAAGTAA | 0.186
104 | CCAAGTCA | -0.0141
105 | ATAAATGC | 0.0963
106 | AATATCAT | 0.294
107 | CATAGCTC | -0.153
108 | AAACTGCA | 0.146
109 | ATGGGAAA | 0.0136
110 | CGACGTAG | -0.223
111 | AAATTAAG | 0.144
112 | GGGGAGGA | -0.205
113 | CATTAAAA | 0.319
114 | GAAGACTC | -0.0221
115 | ACAACCAT | 0.297
116 | AAGATATA | 0.323
117 | AGTTTATG | 0.2
118 | AACGGTGT | -0.113
119 | AAACCATG | 0.0309
120 | CTGCTAAG | -0.132
121 | ATTTCCCC | -0.0347
122 | ACGAGGAC | -0.181
123 | TCTCTGCA | -0.162
124 | AGTGAATC | 0.0239
125 | ACGCAACG | 0.0621

Row | Sequence | PBM E-score
126 | AGTTTATC | 0.363
127 | GATTTTTA | 0.209
128 | ATATCTTA | 0.281
129 | AGATACAA | 0.292
130 | AAATTAGG | 0.138
131 | CCGAAGTC | -0.0348
132 | ATTGTTTA | 0.296
133 | TCCATCAA | 0.312
134 | TATAGGAA | 0.232
135 | GTTAACAA | 0.0731
136 | CAGGGTGG | -0.234
137 | CAACGTTG | 0.156
138 | ATCTGGGC | -0.0818
139 | CTGATAGC | -0.0429
140 | CGGATATA | 0.345
141 | TACTACTA | 0.335
142 | CGGATTAG | -0.0597
143 | AGGATAAG | -0.0801
144 | GGAGCGCC | -0.27
145 | AATTCCCA | 0.171
146 | ACGGAACC | -0.0347
147 | CCTTGGGA | 0.021
148 | ACAATACT | 0.219
149 | AATAATCC | 0.439
150 | CTTATTTA | 0.106

Row | Sequence | PBM E-score
151 | GTTAAGTA | 0.113
152 | CGGATGAA | 0.371
153 | ATAACGAA | 0.229
154 | ATTTCCGG | 0.298
155 | ATCTATCA | 0.302
156 | TTAGTAAA | 0.301
157 | AGATGTCC | 0.0719
158 | AAGGCCTC | -0.21
159 | CGCATAAA | 0.297
160 | GACAGCAC | -0.00022
161 | CTTTTCCC | 0.0333
162 | AACCTGCC | -0.0858
163 | CCGACTCC | -0.185
164 | GGCGACCC | -0.301
165 | AGTACAAT | 0.302
166 | CCGCGAGC | -0.194
167 | ACGCCCTG | -0.16
168 | ATGATCCG | 0.412
169 | AATTTACA | 0.134
170 | CAATGACG | -0.158
171 | GGGATTAC | -0.103
172 | TGTTAAAA | 0.226
